Among the data in PubChem BioAssay (NCATS) are z-score, activity, negative = inhibition and Potency values, retold here.

SMILES strings stand for the structures. Results filed as inconclusive are left out. Activity calls are given as the source filed them. Calls follow the shape of the dose curve; as a rule, active = well fitted inhibition curve with a large enough effect; inconclusive = small, poorly fitted or top-dose-only effect; inactive = flat fitted curve, though single readings scatter.

Test [1] is described as follows: qHTS for identification of novel therapeutic agents for treatment of microphthalmiaassociated transcription factor (MiT) renal cell carcinoma (RCC) (AID 1963991). The note with it: CellTiter-Glo, 48 h, stronger effect = lower value. The method in brief:
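Three TFE3-fusion RCC cell lines (UOK109, UOK124, UOK145), 500 cells/well, were exposed to the 1912-compound MIPE 4.0 library for 48 hours at 37 C. Viability was read by CellTiter-Glo luminescence, normalised to DMSO (100%) and empty wells (0%), with 11-concentration curve fits.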
A general note: In qHTS, concentration-response curves come from the screen itself.

Test [2] can be described thus: qHTS profiling for inhibitors of Plasmodium falciparum proliferation (AID 504749).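 Also: 0% = DMSO vehicle and full inhibition = artemisinin control; nearly all actives have a fitted effect of over 60% in size.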 Conditions: P. falciparum in erythrocytes, SYBR Green DNA, 72 h. The method in brief:
(§1)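 P. falciparum-infected erythrocytes (0.3% parasitemia, 2.5% hematocrit final) were exposed to compounds for 72 h at 37 C in 5% CO2, then lysed with SYBR Green buffer overnight at room temperature; parasite DNA fluorescence was normalized to artemisinin and DMSO controls.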

The test system of a further test is AA1029. The test is described as above. The note with it: P. falciparum in erythrocytes, SYBR Green DNA, 72 h; series mostly up to 28.7 µM. Summed up:
as §1

For another test, the system named is ATS189. The test is described as above. The note with it: P. falciparum in erythrocytes, SYBR Green DNA, 72 h; series mostly up to 28.7 µM. The method in brief: as §1
In another test the test system is ATS95. Described as above. Conditions: P. falciparum in erythrocytes, SYBR Green DNA, 72 h; series mostly up to 28.7 µM. The method in brief: as §1
The subject of the next test is C2A. The test is described as above. Conditions: P. falciparum in erythrocytes, SYBR Green DNA, 72 h; series mostly up to 28.7 µM. Summed up:
as §1

Another test concerns CP185. Described as above. The note with it: P. falciparum in erythrocytes, SYBR Green DNA, 72 h; series mostly up to 28.7 µM. The method in brief: as §1
A further test relates to CP192. The description is as above. Conditions: P. falciparum in erythrocytes, SYBR Green DNA, 72 h; series mostly up to 28.7 µM. The method in brief: as §1
The test system of the next test is CP211. The description is as above. Conditions: P. falciparum in erythrocytes, SYBR Green DNA, 72 h; series mostly up to 28.7 µM. The method in brief: as §1
Another test deals with CP217. Described as above. Conditions: P. falciparum in erythrocytes, SYBR Green DNA, 72 h; series mostly up to 28.7 µM. Summed up: as §1
For the next test, the system named is CP237. Described as above. Conditions: P. falciparum in erythrocytes, SYBR Green DNA, 72 h; series mostly up to 28.7 µM. The method in brief: as §1
The test system of another test is 3D7. The description is as above. The note with it: P. falciparum in erythrocytes, SYBR Green DNA, 72 h; series mostly up to 28.7 µM. Summed up:
as §1

The subject of a further test is 7G8. The description is as above. Conditions: P. falciparum in erythrocytes, SYBR Green DNA, 72 h; series mostly up to 28.7 µM. Summed up:
as §1

Another test deals with AS120. The test is described as above. The note with it: P. falciparum in erythrocytes, SYBR Green DNA, 72 h; series mostly up to 28.7 µM. The method in brief: as §1
The next test concerns CP191. The description is as above. Conditions: P. falciparum in erythrocytes, SYBR Green DNA, 72 h; series mostly up to 28.7 µM. The method in brief: as §1
The next test concerns CP194. Described as above. Conditions: P. falciparum in erythrocytes, SYBR Green DNA, 72 h; series mostly up to 28.7 µM. Summed up: as §1
In a further test the test system is CP201. Described as above. The note with it: P. falciparum in erythrocytes, SYBR Green DNA, 72 h; series mostly up to 28.7 µM. Summed up:
as §1

Another test has as its system CP203. The test is described as above. Conditions: P. falciparum in erythrocytes, SYBR Green DNA, 72 h; series mostly up to 28.7 µM. Summed up: as §1
In another test the test system is CP215. The description is as above. The note with it: P. falciparum in erythrocytes, SYBR Green DNA, 72 h; series mostly up to 28.7 µM. The method in brief:
as §1

The mark [3] stands for this setting: TFE3-RCC UOK109 viability, measured here: UOK109 Z-AUC.
Setting [4] is: TFE3-RCC viability, measured here: UOK124 Z-AUC.
Where [5] appears, read: TFE3-RCC viability, measured here: UOK145 Z-AUC.
Where [6] appears, read: at 28.7 µM (top of the series), parasite line A.
[7] abbreviates: at 28.7 µM (top of the series), parasite line B.

As for `COc1cccc(N(C)C(=S)Oc2ccc3c(c2)CCCC3)n1`, the figures for the z-score in test [1] (setting [3]), in [1] (setting [4]) and in [1] (setting [5]) were 0.559, 0.578 and 1.67, respectively. For the same compound, the activity, negative = inhibition in test [2] (setting [6]) was -29.5% (inactive); in test [2] (setting [7]) it was -22.3% (inactive). The Potency result with AA1029, with ATS189, in the test on ATS95, in the test on C2A, with CP185 and in the test with CP192 was “inactive” in each case. In addition, the Potency result with CP211, with CP217 and with CP237 was “inactive” throughout.

In the case of `CC1=C(C(=O)O)N2C(=O)[C@@H](NC(=O)C(N)c3ccccc3)[C@H]2SC1` (stereo partly drawn), the z-score in test [1] (setting [3]) is 1.68; in test [1] (setting [4]), 0.228; in test [1] (setting [5]) it was 0.731.

In the case of `CCOCC(O)COc1ccc(NC(=O)CC[S+](C)C)cc1` (stereo not drawn), the z-score in test [1] (setting [3]) is 0.123; in [1] (setting [4]), 0.296; in [1] (setting [5]), 0.104. Besides, the values for the activity, negative = inhibition in [2] (setting [6]) and in [2] (setting [7]) were 8.74% (inactive) and 4.77% (inactive), respectively. Further, the Potency entry with 3D7, in the test with 7G8, in the test on AA1029, in the test with AS120, in the test on ATS189 and in the test on ATS95 was “inactive” throughout. The Potency entry in the test with C2A, in the test with CP185, in the test on CP191, with CP192, in the test on CP194 and with CP201 was “inactive” each time. For the same compound, the Potency result in the test with CP203, with CP211, with CP215, in the test on CP217 and with CP237 was “inactive” each time.

Take `Cc1ccnc2c1NC(=O)c1cccnc1N2C1CC1`: the activity, negative = inhibition in [2] (setting [6]) is 0.983% (inactive); in [2] (setting [7]) it was -17.2% (inactive). The Potency result in the test on 3D7, in the test with AA1029, in the test with AS120, in the test with ATS189, in the test with ATS95 and in the test with C2A was “inactive” throughout. Further, the Potency entry with CP185, in the test on CP191, in the test with CP192, in the test with CP194, in the test with CP201 and in the test on CP203 was “inactive” throughout. Besides, the Potency result in the test with CP211, in the test with CP215, in the test with CP217 and with CP237 was “inactive” each time.

As for `CCN(C)C(=O)Oc1cccc([C@H](C)N(C)C)c1`, the z-score in test [1] (setting [3]) amounted to 0.893; in [1] (setting [4]) it was 0.446; in test [1] (setting [5]), 1.29. Besides, the figures for the activity, negative = inhibition in [2] (setting [6]) and in [2] (setting [7]) were 3.53% (inactive) and 1.69% (inactive), respectively. In addition, the Potency entry with 3D7, in the test on 7G8, in the test on AA1029, in the test with AS120, in the test on ATS189 and with ATS95 was “inactive” throughout. The Potency entry with C2A, with CP185, in the test with CP191, in the test with CP192, in the test with CP194 and in the test on CP201 was “inactive” throughout. Further, the Potency entry in the test on CP211, in the test on CP215, in the test with CP217 and with CP237 was “inactive” in each case.

Regarding `CN1CCN(c2c(F)cc3c(=O)c(C(=O)O)cn4c3c2OCN4C)CC1`, the values for the activity, negative = inhibition in test [2] (setting [6]) and in test [2] (setting [7]) were 4.43% (inactive) and 17.6% (inactive), respectively. The Potency entry with 3D7, in the test with 7G8, with AA1029, in the test on AS120, with ATS189 and in the test on ATS95 was “inactive” throughout. For the same compound, the Potency result in the test on C2A, with CP185, in the test with CP191, with CP192, in the test on CP194 and in the test with CP201 was “inactive” throughout. For the same compound, the Potency result in the test on CP203, with CP211, with CP215, in the test with CP217 and with CP237 was “inactive” throughout.

For `COc1ccc2c(c1)c(CC(=O)OCC(=O)O)c(C)n2C(=O)c1ccc(Cl)cc1`, the z-score in test [1] (setting [3]) stood at 1.12; in test [1] (setting [4]) it was 1.19; in test [1] (setting [5]), 0.507.

As to `COc1cc(NS(=O)(=O)c2ccc(N)cc2)nc(OC)n1`, the activity, negative = inhibition in [2] (at 12.8 µM (top of the series), parasite line A) is 5.18% (inactive); in test [2] (at 12.8 µM (top of the series), parasite line B), -3.51% (inactive). Also, the Potency result in the test on 3D7, in the test on 7G8, with AA1029, with AS120, in the test with ATS189 and with ATS95 was “inactive” each time. In addition, the Potency entry in the test on C2A, with CP185, with CP191, in the test with CP192, in the test on CP194 and with CP201 was “inactive” throughout. Further, the Potency entry in the test on CP211, in the test on CP215, in the test on CP217 and in the test with CP237 was “inactive” each time.
